Reference: PubChem BioAssay AID1159554 (Broad Institute, 2015)
In all, about 94,000 compounds went through this assay and about 2,100 (2.2%) were called active. The sample as a whole holds a higher share of actives than the screen did. Unmarked numbers belong to inactive results. No stated cut-off is given here; in the data, active means activity change below about -80%; inconclusive means no clear call, values can overlap the other calls; inactive means above that.

Experiment: P. falciparum Dd2 growth inhibitors, primary screen, SYBR Green fluorescence, single dose replicates (AID 1159554)
Conditions: 72 h, at 10 µM, hits give low values
Work on `Cc1ccc(S(=O)(=O)Nc2ccc3c(c2)C(=O)N([C@@H](C)CO)C[C@@H](C)[C@@H](CN(C)Cc2ccc(C(=O)Nc4ccccc4N)cc2)O3)cc1` yielded an activity change of -61.1%. With `CCCC#Cc1ccc2c(c1)O[C@@H](CN(C)C(=O)c1ccccc1F)[C@H](C)CN([C@H](C)CO)S2(=O)=O` the activity change was -85.1% (active). Compound `CO[C@@H]1CN(C)C(=O)c2cc(NC(=O)Nc3cc(F)ccc3F)ccc2OC[C@@H](C)N(C)C[C@H]1C` has an activity change of -36.8%. In the case of `Cc1cc(C(=O)Nc2cccc3c2O[C@@H](CN(C)Cc2ccc(C(=O)Nc4ccccc4N)cc2)[C@H](C)CN([C@@H](C)CO)C3=O)n(C)n1`, the activity change is reported as -84.4% (active). Compound `O=C(c1cccc(F)c1)N1C[C@H]2[C@@H](c3ccccc31)[C@@H](CO)N2C(=O)Cc1ccccc1` has an activity change of 0.269%. In the case of `C/C=C/c1ccc2c(c1)[C@H]1[C@H](CCN1S(=O)(=O)c1cn(C)cn1)[C@H](CO)N2`, the activity change is reported as -1.2%. With `C[C@@H]1CCCCO[C@H](CN(C)C(=O)NC2CCCCC2)[C@H](C)CN([C@@H](C)CO)C(=O)c2cc(NC(=O)Nc3ccc(F)cc3)ccc2O1` the activity change was -11.4%. With `CCC(=O)N1C[C@H](C)[C@H](OC)CN(C)C(=O)c2cc(NC(=O)Nc3cccc(F)c3)ccc2OC[C@@H]1C` the activity change was -86.1% (active). With `CCc1sc(N2[C@@H](C#N)[C@@H](c3ccccc3-c3ccccc3)[C@@H]2CO)nc1C` the activity change was -83.4% (active). Compound `Cc1ccc(S(=O)(=O)N(C)C[C@@H]2Oc3cc(C4=CCCC4)ccc3S(=O)(=O)N([C@@H](C)CO)C[C@@H]2C)cc1` has an activity change of -71.1%. `C[C@H](CO)N1C[C@H](C)[C@@H](CN(C)Cc2cccc(F)c2)Oc2cc(C#CC3CC3)ccc2S1(=O)=O` showed an activity change of -15.8%. Work on `N#C[C@@H]1[C@H](c2ccccc2C2=CCCCC2)[C@@H](CO)N1S(=O)(=O)c1cccc(F)c1` yielded an activity change of -43.9%. Compound `C[C@H]1CCCCO[C@@H](CN(C)C(=O)c2ccccc2)[C@@H](C)CN([C@@H](C)CO)C(=O)c2cc(NS(=O)(=O)c3cccs3)ccc2O1` has an activity change of -57.2%. For `COc1ccc2c3c([nH]c2c1)[C@@H](CO)N(Cc1ccccc1)CC31CCN(Cc2cncnc2)CC1`, the activity change was -91.1% (active). `COc1ccc(NC(=O)N(C)C[C@H]2Oc3cc(C#CCN(C)C)ccc3S(=O)(=O)N([C@@H](C)CO)C[C@@H]2C)cc1` gave an activity change of 7.25%. Compound `Cc1ccccc1-c1ccc2c(c1)O[C@H](CN(C)Cc1ccc(C(=O)O)cc1)[C@@H](C)CN([C@H](C)CO)S2(=O)=O` has an activity change of -8.07%. With `C[C@@H]1CN([C@H](C)CO)C(=O)Cc2cc(NC(=O)Nc3ccc4c(c3)OCO4)ccc2O[C@H]1CN(C)Cc1ccc(C(=O)O)cc1` the activity change was 21.4%. Compound `CN1CCN(C(=O)C[C@H]2C[C@@H]3c4cc(NS(=O)(=O)c5ccc(F)cc5)ccc4O[C@@H]3[C@@H](CO)O2)CC1` has an activity change of -2.3%. For `C[C@H](CO)N1C[C@H](C)[C@H](CN(C)CC2CCCCC2)Oc2ccc(NC(=O)CCCCCC(=O)Nc3ccccc3N)cc2CC1=O`, the activity change was -32.3%. `CC(C)CC#Cc1ccc2c(c1)O[C@@H](CN(C)C(=O)c1ccccc1F)[C@H](C)CN([C@H](C)CO)S2(=O)=O` showed an activity change of -71.3%. `COc1ccc2c3c(n(C)c2c1)[C@H](CO)NCC31CN(S(=O)(=O)c2cccc(C)c2)C1` showed an activity change of 21.6%. For `C[C@H]1CN([C@@H](C)CO)C(=O)c2ccccc2-c2ccccc2CO[C@H]1CN(C)Cc1ccc(-c2ccccc2)cc1`, the activity change was -88.6% (active). Compound `CCCC#Cc1cnc2c(c1)C(=O)N([C@@H](C)CO)C[C@@H](C)[C@@H](CN(C)C(=O)c1ccccc1)O2` has an activity change of -15.9%. `CO[C@H]1CN(C)C(=O)c2cc(NC(=O)Nc3cccc(F)c3)ccc2OC[C@H](C)N(C(C)=O)C[C@H]1C` showed an activity change of -27.3%. Work on `CCCNC(=O)Nc1ccc2c(c1)C(=O)N(C)C[C@@H](OC)[C@H](C)CN(CCC)[C@@H](C)CO2` yielded an activity change of 21.3%. With `C[C@@H]1CCCCO[C@@H](CN(C)C(=O)Nc2ccccc2)[C@@H](C)CN([C@H](C)CO)C(=O)c2cc(NC(=O)Nc3ccc(F)cc3)ccc2O1` the activity change was 24.9%. `CCC(=O)N1C[C@@H](C)[C@H](OC)CN(C)C(=O)c2ccc(NC(=O)C3CCOCC3)cc2OC[C@@H]1C` showed an activity change of -9.88%. For `C[C@@H]1CN([C@H](C)CO)C(=O)Cc2cc(NC(=O)Nc3ccccc3)ccc2O[C@H]1CN(C)Cc1ccc(Cl)c(Cl)c1`, the activity change was -5.47%. In the case of `C[C@@H](C(=O)N(C)C[C@H]1OCc2ccccc2-c2c(n(C)c3ccccc23)C(=O)N([C@@H](C)CO)C[C@@H]1C)c1ccccc1`, the activity change is reported as -70%. With `Cc1noc(C)c1NC(=O)N(C)C[C@@H]1Oc2c(NC(=O)CCCCCC(=O)Nc3ccccc3N)cccc2C(=O)N([C@H](C)CO)C[C@@H]1C` the activity change was 20.3%. With `CO[C@@H]1CN(C)C(=O)c2cc(NC(=O)Nc3ccc(F)cc3)ccc2OC[C@@H](C)NC[C@@H]1C` the activity change was 13.3%. Compound `COc1ccc(S(=O)(=O)N(C)C[C@H]2OCCCC[C@@H](C)Oc3ccc(NS(=O)(=O)c4ccc(C)cc4)cc3C(=O)N([C@@H](C)CO)C[C@@H]2C)cc1` has an activity change of -36.4%. In the case of `O=C(NCCN1CCCCC1)[C@@H]1N[C@@H]2c3ccc(-c4ccccc4)c(=O)n3C[C@@H]2[C@H]1CO`, the activity change is reported as 50.6%. For `CO[C@H]1CN(C)C(=O)c2cc(NS(C)(=O)=O)ccc2OC[C@@H](C)N(Cc2ccccc2)C[C@@H]1C`, the activity change was -41.2%. `C[C@H]1CN([C@@H](C)CO)S(=O)(=O)c2ccc(C#Cc3cccnc3)cc2O[C@H]1CN(C)C(=O)CN(C)C` showed an activity change of -40.6%. For `N#C[C@@H]1[C@H](c2ccccc2-c2ccc(F)cc2)[C@@H](CO)N1c1ncc(-c2ccccc2)s1`, the activity change was 27.4%. For `C[C@H]1CN([C@@H](C)CO)C(=O)c2c(c3ccccc3n2C)-c2ccccc2CO[C@H]1CN(C)S(=O)(=O)c1ccc(C#N)cc1`, the activity change was -85.2% (active). For `CC(C)CC#Cc1ccc([C@@H]2[C@@H](CO)N3C(=O)CN(C(=O)Nc4ccc(F)cc4)C[C@H]23)cc1`, the activity change was -28.4%. Work on `CO[C@H](CN(C)C(=O)c1cnccn1)[C@@H](C)CN([C@@H](C)CO)S(=O)(=O)c1ccc(C)cc1` yielded an activity change of 25.3%. `O=C(Cc1ccccc1)N1C[C@@H]2[C@H](c3ccccc31)[C@@H](CO)N2C(=O)C1CC1` gave an activity change of -0.357%. Compound `COCC(=O)N1CCC2(CC1)CN(C(=O)Nc1ccccc1F)[C@@H](CO)c1c2c2ccc(OC)cc2n1C` has an activity change of -32.4%. For `COc1ccc2c3c(n(C)c2c1)[C@@H](CO)N(C(=O)Nc1cccc(F)c1)CC31CCN(Cc2nccs2)CC1`, the activity change was -73.5%. For `C[C@H]1CN([C@@H](C)CO)C(=O)c2ccccc2-c2ccccc2CO[C@@H]1CN(C)S(=O)(=O)c1ccc(C(F)(F)F)cc1`, the activity change was -83.7% (active). Work on `C[C@@H]1CN([C@H](C)CO)C(=O)c2cc(Br)cnc2O[C@@H]1CN(C)Cc1cncnc1` yielded an activity change of 25.3%. `COc1ccc(S(=O)(=O)N2CCCCN3[C@H](CO)[C@@H](c4ccc(C#CC(C)C)cc4)[C@H]3C2)cc1` gave an activity change of -38.8%. For `CCCNC(=O)N1CC2(CN(C(=O)C3CCCCC3)C2)c2c([nH]c3cc(OC)ccc23)[C@@H]1CO`, the activity change was -5.82%. With `C[C@@H]1CCCCO[C@@H](CN(C)C(=O)Nc2cccc3ccccc23)[C@H](C)CN([C@H](C)CO)C(=O)c2cc(NC(=O)NC3CCCCC3)ccc2O1` the activity change was -62.1%. In the case of `C[C@@H]1CCCCO[C@@H](CN(C)Cc2ccc(C(F)(F)F)cc2)[C@@H](C)CN([C@H](C)CO)C(=O)c2cc(NC(=O)Nc3ccccc3)ccc2O1`, the activity change is reported as 74.5%. Compound `COc1ccc(CN(C)C[C@H]2Oc3ccc(NS(=O)(=O)c4ccc(Cl)cc4)cc3CC(=O)N([C@@H](C)CO)C[C@H]2C)cc1` has an activity change of 12.9%. `CCC(=O)N(C)C[C@H]1Oc2cc(/C=C/c3ccccc3)ccc2S(=O)(=O)N([C@H](C)CO)C[C@H]1C` showed an activity change of -20.8%. `CO[C@H]1CN(C)C(=O)c2ccc(NC(=O)Nc3ccc4c(c3)OCO4)cc2OC[C@H](C)NC[C@H]1C` gave an activity change of 0.516%. For `Cc1noc(C)c1NC(=O)N(C)C[C@H]1Oc2ccc(NC(=O)Cn3cnnn3)cc2CC(=O)N([C@H](C)CO)C[C@@H]1C`, the activity change was 26.5%. In the case of `C[C@H](CO)N1C[C@H](C)[C@@H](CN(C)S(=O)(=O)c2cccc(F)c2)OCc2ccccc2-c2c(n(C)c3ccccc23)C1=O`, the activity change is reported as -87.4% (active). With `COc1cccc(CN(C)C[C@H]2OCc3ccccc3-c3c(n(C)c4ccccc34)C(=O)N([C@@H](C)CO)C[C@@H]2C)c1` the activity change was -62%. For `COc1ccc2c3c([nH]c2c1)[C@H](CO)N(Cc1nccs1)CC31CCN(C(=O)C2CCC2)CC1`, the activity change was -50%. In the case of `COc1ccc(-c2ccccc2[C@H]2[C@@H](CO)N(C(=O)C3CCC3)[C@H]2C#N)cc1`, the activity change is reported as 17.9%. In the case of `COc1ccccc1-c1ccc2c(c1)O[C@@H](CN(C)C)[C@H](C)CN([C@H](C)CO)S2(=O)=O`, the activity change is reported as -28.9%. With `CCNC(=O)C[C@@H]1CC[C@@H]2[C@@H](COc3ccc(NC(=O)c4cccc(C(F)(F)F)c4)cc3C(=O)N2C)O1` the activity change was -22.5%. In the case of `C[C@H]1CN([C@@H](C)CO)S(=O)(=O)c2ccc(-c3cccc(C#N)c3)cc2O[C@H]1CN(C)CC1CC1`, the activity change is reported as -83.2% (active). For `C[C@H](CO)N1C[C@H](C)[C@@H](CN(C)C(=O)c2ccncc2)Oc2cc(C3=CCCCC3)ccc2S1(=O)=O`, the activity change was -11.8%.
